The record followed here is the supplement of paper PMC10849652.

Targets with a hit are over-represented here; the source holds about 8,800 in all. About 0.5% of all pairs of compound and target were hits. Unmarked numbers belong to inactive results.

Sequence of UniProt O95777 (O95777 whole entry, looked up): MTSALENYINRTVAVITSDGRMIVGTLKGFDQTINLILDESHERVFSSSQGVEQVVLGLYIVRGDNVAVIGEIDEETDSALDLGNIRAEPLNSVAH
Sequence of UniProt P49916 (P49916 whole entry, looked up): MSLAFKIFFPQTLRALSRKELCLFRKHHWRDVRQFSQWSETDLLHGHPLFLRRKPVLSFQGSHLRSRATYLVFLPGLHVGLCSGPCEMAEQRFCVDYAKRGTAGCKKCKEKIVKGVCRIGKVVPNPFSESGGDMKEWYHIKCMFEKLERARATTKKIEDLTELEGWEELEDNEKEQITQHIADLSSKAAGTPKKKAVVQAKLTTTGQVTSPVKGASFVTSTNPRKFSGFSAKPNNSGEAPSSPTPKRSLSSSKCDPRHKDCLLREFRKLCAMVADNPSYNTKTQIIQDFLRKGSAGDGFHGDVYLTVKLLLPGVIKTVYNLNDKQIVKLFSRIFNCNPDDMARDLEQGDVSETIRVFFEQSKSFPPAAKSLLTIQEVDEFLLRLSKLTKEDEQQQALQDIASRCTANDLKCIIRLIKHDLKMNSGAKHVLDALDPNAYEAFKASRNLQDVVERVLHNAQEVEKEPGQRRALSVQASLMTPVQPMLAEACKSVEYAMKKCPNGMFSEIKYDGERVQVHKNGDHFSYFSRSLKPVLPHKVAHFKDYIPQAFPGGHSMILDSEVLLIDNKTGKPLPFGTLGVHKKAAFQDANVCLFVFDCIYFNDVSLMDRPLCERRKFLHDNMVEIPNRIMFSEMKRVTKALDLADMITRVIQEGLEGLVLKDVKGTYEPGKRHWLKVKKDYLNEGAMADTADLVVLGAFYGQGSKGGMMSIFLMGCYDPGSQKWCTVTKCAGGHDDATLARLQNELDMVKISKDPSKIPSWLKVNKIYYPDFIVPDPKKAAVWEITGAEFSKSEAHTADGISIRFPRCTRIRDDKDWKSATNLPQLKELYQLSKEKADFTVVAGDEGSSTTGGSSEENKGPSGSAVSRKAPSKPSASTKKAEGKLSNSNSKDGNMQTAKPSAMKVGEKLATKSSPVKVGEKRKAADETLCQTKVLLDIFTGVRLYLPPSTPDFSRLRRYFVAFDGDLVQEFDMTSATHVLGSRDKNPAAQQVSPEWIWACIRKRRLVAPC
Sequence of UniProt Q00013 (Q00013 whole entry, looked up): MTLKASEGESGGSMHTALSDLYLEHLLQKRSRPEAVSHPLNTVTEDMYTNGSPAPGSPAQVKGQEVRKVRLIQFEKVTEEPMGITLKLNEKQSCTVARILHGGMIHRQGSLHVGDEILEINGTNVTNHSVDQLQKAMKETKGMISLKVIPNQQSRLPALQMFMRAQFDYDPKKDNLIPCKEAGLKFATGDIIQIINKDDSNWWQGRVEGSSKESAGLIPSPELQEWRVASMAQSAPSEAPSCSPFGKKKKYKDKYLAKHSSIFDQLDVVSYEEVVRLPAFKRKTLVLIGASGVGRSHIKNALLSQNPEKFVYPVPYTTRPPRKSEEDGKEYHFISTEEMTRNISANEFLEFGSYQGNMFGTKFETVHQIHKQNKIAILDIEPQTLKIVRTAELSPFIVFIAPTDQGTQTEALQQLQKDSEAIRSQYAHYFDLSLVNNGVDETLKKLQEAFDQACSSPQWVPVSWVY
Sequence of UniProt Q9GZY8 (Q9GZY8 whole entry, looked up): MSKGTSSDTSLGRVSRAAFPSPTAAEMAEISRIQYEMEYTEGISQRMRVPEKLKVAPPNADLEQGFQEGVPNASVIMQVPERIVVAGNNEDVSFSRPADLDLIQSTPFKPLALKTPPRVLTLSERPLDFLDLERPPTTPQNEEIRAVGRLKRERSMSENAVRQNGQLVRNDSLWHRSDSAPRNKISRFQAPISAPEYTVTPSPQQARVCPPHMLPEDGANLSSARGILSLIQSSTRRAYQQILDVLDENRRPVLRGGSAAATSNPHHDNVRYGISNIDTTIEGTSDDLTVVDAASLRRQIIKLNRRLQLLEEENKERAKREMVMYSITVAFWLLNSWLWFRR
Sequence of UniProt Q9NVC6 (Q9NVC6 whole entry, looked up): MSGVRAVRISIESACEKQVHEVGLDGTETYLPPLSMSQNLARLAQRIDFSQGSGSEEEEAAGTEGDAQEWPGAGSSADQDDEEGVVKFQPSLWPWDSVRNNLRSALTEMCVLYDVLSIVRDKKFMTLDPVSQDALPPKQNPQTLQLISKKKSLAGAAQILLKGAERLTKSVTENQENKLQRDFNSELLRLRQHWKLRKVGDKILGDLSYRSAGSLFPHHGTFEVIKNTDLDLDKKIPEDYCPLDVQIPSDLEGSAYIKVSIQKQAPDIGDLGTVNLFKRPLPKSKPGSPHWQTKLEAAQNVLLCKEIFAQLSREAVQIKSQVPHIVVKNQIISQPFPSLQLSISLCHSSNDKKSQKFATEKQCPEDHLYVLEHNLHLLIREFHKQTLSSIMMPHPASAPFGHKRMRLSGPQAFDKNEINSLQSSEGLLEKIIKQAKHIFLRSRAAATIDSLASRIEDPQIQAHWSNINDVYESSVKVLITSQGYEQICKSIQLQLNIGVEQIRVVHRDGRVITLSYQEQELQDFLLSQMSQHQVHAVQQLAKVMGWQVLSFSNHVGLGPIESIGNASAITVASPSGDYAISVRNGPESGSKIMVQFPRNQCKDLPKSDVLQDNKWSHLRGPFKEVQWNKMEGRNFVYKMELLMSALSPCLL
Sequence of UniProt O00629 (O00629 whole entry, looked up): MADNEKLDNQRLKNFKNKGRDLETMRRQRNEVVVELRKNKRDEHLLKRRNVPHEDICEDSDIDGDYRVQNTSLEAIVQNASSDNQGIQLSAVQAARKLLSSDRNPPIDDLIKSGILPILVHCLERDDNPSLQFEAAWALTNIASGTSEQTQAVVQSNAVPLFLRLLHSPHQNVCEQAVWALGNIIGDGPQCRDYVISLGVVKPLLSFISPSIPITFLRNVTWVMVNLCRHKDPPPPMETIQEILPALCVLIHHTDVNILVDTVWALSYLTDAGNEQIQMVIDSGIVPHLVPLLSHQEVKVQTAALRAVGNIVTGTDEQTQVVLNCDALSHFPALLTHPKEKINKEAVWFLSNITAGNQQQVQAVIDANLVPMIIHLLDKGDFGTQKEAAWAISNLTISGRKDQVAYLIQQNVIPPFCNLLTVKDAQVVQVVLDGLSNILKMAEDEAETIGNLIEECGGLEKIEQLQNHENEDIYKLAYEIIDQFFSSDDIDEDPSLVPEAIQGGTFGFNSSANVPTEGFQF
Sequence of UniProt O95297 (O95297 whole entry, looked up): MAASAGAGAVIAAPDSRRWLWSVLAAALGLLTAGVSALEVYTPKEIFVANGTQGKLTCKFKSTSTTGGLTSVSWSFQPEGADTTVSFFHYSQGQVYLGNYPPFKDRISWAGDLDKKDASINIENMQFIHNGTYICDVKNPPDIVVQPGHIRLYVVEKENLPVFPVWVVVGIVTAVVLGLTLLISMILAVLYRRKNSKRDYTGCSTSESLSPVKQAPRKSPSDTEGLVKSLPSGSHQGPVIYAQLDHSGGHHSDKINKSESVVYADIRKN
Sequence of UniProt Q15334 (Q15334 whole entry, looked up): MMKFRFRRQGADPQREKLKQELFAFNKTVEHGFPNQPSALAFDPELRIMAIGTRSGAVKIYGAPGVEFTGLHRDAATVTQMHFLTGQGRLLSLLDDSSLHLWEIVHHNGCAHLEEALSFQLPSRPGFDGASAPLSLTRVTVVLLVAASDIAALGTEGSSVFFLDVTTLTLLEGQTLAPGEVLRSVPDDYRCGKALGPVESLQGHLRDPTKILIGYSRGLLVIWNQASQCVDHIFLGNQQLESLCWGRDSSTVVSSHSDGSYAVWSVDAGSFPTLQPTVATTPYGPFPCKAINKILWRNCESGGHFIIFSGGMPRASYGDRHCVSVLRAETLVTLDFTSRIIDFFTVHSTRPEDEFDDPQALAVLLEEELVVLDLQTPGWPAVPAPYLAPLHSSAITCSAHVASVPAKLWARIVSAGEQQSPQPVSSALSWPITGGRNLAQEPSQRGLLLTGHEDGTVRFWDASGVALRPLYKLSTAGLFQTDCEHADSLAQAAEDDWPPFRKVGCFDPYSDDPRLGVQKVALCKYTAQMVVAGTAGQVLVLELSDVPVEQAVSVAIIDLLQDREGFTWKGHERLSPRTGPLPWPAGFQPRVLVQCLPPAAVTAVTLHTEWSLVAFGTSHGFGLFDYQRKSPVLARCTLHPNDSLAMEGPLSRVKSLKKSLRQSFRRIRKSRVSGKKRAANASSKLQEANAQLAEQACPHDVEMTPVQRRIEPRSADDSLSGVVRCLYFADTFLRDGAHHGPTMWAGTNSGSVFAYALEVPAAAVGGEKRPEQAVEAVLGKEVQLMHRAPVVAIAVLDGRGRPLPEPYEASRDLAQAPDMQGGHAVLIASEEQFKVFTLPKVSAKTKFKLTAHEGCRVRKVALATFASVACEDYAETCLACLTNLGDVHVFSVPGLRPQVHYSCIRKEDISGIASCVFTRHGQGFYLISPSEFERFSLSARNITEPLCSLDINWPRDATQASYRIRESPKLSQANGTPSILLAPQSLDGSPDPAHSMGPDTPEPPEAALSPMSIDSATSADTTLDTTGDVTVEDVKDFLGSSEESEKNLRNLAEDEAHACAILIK
Sequence of UniProt P48059 (P48059 whole entry, looked up): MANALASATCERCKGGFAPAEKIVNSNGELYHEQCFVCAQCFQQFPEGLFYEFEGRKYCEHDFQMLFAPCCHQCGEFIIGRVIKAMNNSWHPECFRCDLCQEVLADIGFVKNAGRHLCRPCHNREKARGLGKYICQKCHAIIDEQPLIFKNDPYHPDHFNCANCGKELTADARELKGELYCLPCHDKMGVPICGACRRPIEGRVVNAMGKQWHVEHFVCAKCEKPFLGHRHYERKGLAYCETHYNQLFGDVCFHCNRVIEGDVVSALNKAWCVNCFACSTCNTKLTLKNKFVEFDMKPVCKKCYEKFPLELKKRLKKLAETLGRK
Sequence of UniProt P10620 (P10620 whole entry, looked up): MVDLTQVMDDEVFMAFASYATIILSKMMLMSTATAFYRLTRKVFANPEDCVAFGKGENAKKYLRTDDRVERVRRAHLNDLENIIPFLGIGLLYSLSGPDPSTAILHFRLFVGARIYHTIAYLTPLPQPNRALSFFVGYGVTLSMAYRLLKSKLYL

Compound in one assay: COc1cc2ncnc(Nc3ccc(F)c(Cl)c3)c2cc1OCCCN1CCOCC1 [gefitinib]
Briefly: log2 fold change, soluble protein after heating vs DMSO (PISA); higher = thermal stabilisation; K562 lysate, 10 uM; active = over 0.2 and 3.5 SD of the protein, either way, in both replicates (recomputed). The procedure, abridged:
(§1)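 K562 pellets were dounce-homogenised in PBS pH 7.4 with 1 mM MgCl2, and the crude extract at 1 mg/mL protein was treated with 10 μM compound for 30 min. Aliquots were heated for 3 min across 48°C-58°C, pooled, and brought to 0.5% NP-40 at 4°C; soluble protein was the supernatant after 21,000xg for 90 min. Soluble protein was quantified by TMTpro 16plex LC-MS/MS with channel sums equalised, and reported as log2 fold change in thermal stability against DMSO controls, with values from duplicates.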
For the target LARS2 (UniProt Q15031), the log2 fold change was 0.012.
Same read-out and setting: as for LYSMD3 (UniProt Q7Z3D4), the figure is 0.254; as for MARK3 (UniProt P27448), -0.02.
As to MAP2K2 (UniProt P36507), the log2 fold change was -0.013.
Same read-out and setting: for MAD2L1BP isoform 3 (UniProt Q15013) the value was -0.054; for MOCS1 isoform 8 (UniProt Q9NZB8), 0.395 (active); for LRRC40 (UniProt Q9H9A6), 0.001.
The same measure, in the same setting: as for MPZL1 (UniProt O95297), the figure is 0.016; as for MON2 isoform 5 (UniProt Q7Z3U7), 0.005; as for LLGL1 (UniProt Q15334), -0.065.
On to MRPL10 isoform 2 (UniProt Q7Z7H8), for which the log2 fold change is -0.019.
The same measure, in the same setting: for LIMS1 isoform 3 (UniProt P48059) the value was -0.097; for MED12 isoform 2 (UniProt Q93074), 0.027.
With METTL7A (UniProt Q9H8H3), the log2 fold change is -0.046.
Still for that read-out and setting: for MED17 (UniProt Q9NVC6) the value was -0.015; for LSM8 (UniProt O95777), 0.046; for MFF isoform 2 (UniProt Q9GZY8), 0.048.
Same read-out and setting: for LARS (UniProt Q9P2J5) the value was -0.007; for MAPK9 (UniProt P45984), 0.027.
Still for that read-out and setting: as for MED13L (UniProt Q71F56), the figure is 0.01.
Regarding MACROD1 (UniProt Q9BQ69), the log2 fold change is 0.033.
Turning to MRPL46 (UniProt Q9H2W6), the log2 fold change was 0.041.
MGST1 (UniProt P10620): the log2 fold change was -0.066.
MGAT5 (UniProt Q09328): the log2 fold change is -0.064.
The same measure, in the same setting: for MAT2B (UniProt Q9NZL9) the value was -0.006.
Still for that read-out and setting: for MCMBP (UniProt Q9BTE3) the value was 0.011; for MICB, A0A140T979, -0.012.
LSS (UniProt P48449): the log2 fold change was 0.055.
On the same count and under the same terms, for MORF4L1 isoform 2 (UniProt Q9UBU8) the value was 0.008; for MAPKAPK3 (UniProt Q16644), 0.148.
With KPNA4 (UniProt O00629), the log2 fold change is 0.013.
LIG3 (UniProt P49916): the log2 fold change was -0.015.
Regarding MAP4 (UniProt E7EVA0), the log2 fold change is 0.098.
The same measure, in the same setting: as for MLST8 (UniProt Q9BVC4), the figure is -0.004; as for LSG1 (UniProt Q9H089), -0.059.
The same measure, in the same setting: for MPP1 (UniProt Q00013) the value was 0; for LRWD1 (UniProt Q9UFC0), -0.024.
Take MBD2 (UniProt Q9UBB5): the log2 fold change is -0.016.
As for MCU (UniProt Q8NE86), the log2 fold change is -0.091.

Compound in another assay: CS(=O)(=O)CCNCc1ccc(-c2ccc3ncnc(Nc4ccc(OCc5cccc(F)c5)c(Cl)c4)c3c2)o1 [lapatinib]
Described as above. The procedure, abridged: as §1
Consider LARS2 (UniProt Q15031), for which the log2 fold change was -0.012.
Take LYSMD3 (UniProt Q7Z3D4): the log2 fold change is -0.039.
Still for that read-out and setting: for MARK3 (UniProt P27448) the value was 0.007; for MAP2K2 (UniProt P36507), -0.048; for MAD2L1BP isoform 3 (UniProt Q15013), 0.017.
On the same count and under the same terms, as for MOCS1 isoform 8 (UniProt Q9NZB8), the figure is -0.022.
On to LRRC40 (UniProt Q9H9A6), for which the log2 fold change was -0.004.
In the case of MPZL1 (UniProt O95297), the log2 fold change is -0.006.
Turning to MON2 isoform 5 (UniProt Q7Z3U7), the log2 fold change is -0.034.
Same read-out and setting: for LLGL1 (UniProt Q15334) the value was -0.005; for MRPL10 isoform 2 (UniProt Q7Z7H8), -0.02; for LIMS1 isoform 3 (UniProt P48059), 0.002.
On to MED12 isoform 2 (UniProt Q93074), for which the log2 fold change is 0.009.
With METTL7A (UniProt Q9H8H3), the log2 fold change is 0.023.
Regarding MED17 (UniProt Q9NVC6), the log2 fold change is 0.003.
For LSM8 (UniProt O95777), the log2 fold change was -0.005.
Turning to MFF isoform 2 (UniProt Q9GZY8), the log2 fold change was 0.055.
Regarding LARS (UniProt Q9P2J5), the log2 fold change was -0.004.
For the target MAPK9 (UniProt P45984), the log2 fold change was 0.001.
Same read-out and setting: as for MED13L (UniProt Q71F56), the figure is 0.034.
Regarding MACROD1 (UniProt Q9BQ69), the log2 fold change was 0.011.
With MRPL46 (UniProt Q9H2W6), the log2 fold change was 0.019.
As for MGST1 (UniProt P10620), the log2 fold change was -0.047.
With MGAT5 (UniProt Q09328), the log2 fold change was 0.022.
As for MAT2B (UniProt Q9NZL9), the log2 fold change was 0.008.
Consider MCMBP (UniProt Q9BTE3), for which the log2 fold change was 0.008.
Still for that read-out and setting: for MICB, A0A140T979 the value was -0.169; for LSS (UniProt P48449), 0; for MORF4L1 isoform 2 (UniProt Q9UBU8), 0.024.
Regarding MAPKAPK3 (UniProt Q16644), the log2 fold change is 0.
Same read-out and setting: for KPNA4 (UniProt O00629) the value was 0.03; for LIG3 (UniProt P49916), -0.007; for MAP4 (UniProt E7EVA0), 0.002.
Consider MLST8 (UniProt Q9BVC4), for which the log2 fold change is -0.028.
The same measure, in the same setting: for LSG1 (UniProt Q9H089) the value was -0.002; for MPP1 (UniProt Q00013), 0.006.
Same read-out and setting: as for LRWD1 (UniProt Q9UFC0), the figure is -0.026; as for MBD2 (UniProt Q9UBB5), -0.009; as for MCU (UniProt Q8NE86), -0.145.
